Experimental data reported in PubChem BioAssay (NCATS).
“And” between values parts separate entries of the source, which are not always exact repeats. Equal values may be shown once. Results filed as inconclusive are left out. A number with no mark means an inactive call. The source made the active and inactive calls. Calls follow the shape of the dose curve; as a rule, active = well fitted inhibition curve with a large enough effect; inconclusive = small, poorly fitted or top-dose-only effect; inactive = flat fitted curve, though single readings scatter. Where a SMILES comes first, the peptide text is derived from it. Bridges are numbered along the chain shown (N, C = ends). [ ]: non-standard residue; d: D form. The star is where a group is joined. X2 = CC[C@H](C)CCCCC(=O)*; Dab = NCC[C@H](N)C(=O)O

Experiment: Drug repurposing screens with cells derived from glioblastoma tumor samples (AID 1345199); also: nearly all actives have a fitted effect of over 40% in size
Settings: GBM patient neurospheres viability, ATP luminescence, 48 h
Method in brief: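 Four patient lines of CD133+ GBM neurospheres were screened at several concentrations; hits were retested in those lines plus three slower-growing GBM lines, using 48-hour treatment and ATP-based viability.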

[1] = at 45.9 µM (top of the series), tumour line B
[2] = at 45.9 µM (top of the series), tumour line D
[3] = at 46.1 µM (top of the series), tumour line C
[4] = at 46 µM (top of the series), tumour line A
% is scaled to controls: 0 for no effect and ±100 for the full control effect; potency is read from the fitted curve at half-maximal effect.

Row | SMILES | activity, negative = cell killing [1] | activity, negative = cell killing [2] | activity, negative = cell killing [3] | Potency (tumour line A) | activity, negative = cell killing [4] [%]
1 | CCN(CC)c1ccc(N=Nc2ccc(S(=O)(=O)N(C)C)cc2)c(S(=O)(=O)NCC[n+]2ccccc2)c1 | -13% | -3.67% | -10.2% | 35.5 µM (active) | –
2 | CC(=O)[C@@]1(O)CC[C@H]2[C@@H]3C=C(Cl)C4=CC(=O)CC[C@]4(C)[C@H]3CC[C@@]21C | -7.69% | -22.6% | -23.8% | 12.6 µM (active) | –
3 | CCCCC(=O)O | -3.62% and -8.26% | 6.9% and -1.28% | -7.54% and 1.54% | – | -15.7
4 | O=C[C@H](O)[C@@H](O)[C@H](O[C@H]1O[C@H](CO)[C@@H](O[C@H]2O[C@H](CO)[C@@H](O)[C@H](O)[C@H]2O)[C@H](O)[C@H]1O)[C@H](O)CO | -5.93% | -7.07% | 5.59% | – | -21.5
5 | O=C(O)c1cc2ccccc2c(Cc2c(O)c(C(=O)O)cc3ccccc23)c1O | 5.19% | -18.5% | -1.97% | – | -27.5
6 | COc1ccc(CCNCC(O)COc2cccc(C)c2)cc1OC (configuration not stated) | -28.4% | – | -25.3% | 11.2 µM (active) | –
7 | CC[C@H](C)CCCCC(=O)N[C@@H](CCN)C(=O)N[C@H](C(=O)N[C@@H](CCN)C(=O)N[C@H]1CCNC(=O)[C@H]([C@@H](C)O)NC(=O)[C@H](CCN)NC(=O)[C@H](CCN)NC(=O)[C@H](CC(C)C)NC(=O)[C@@H](CC(C)C)NC(=O)[C@H](CCN)NC1=O)[C@@H](C)O (X2-[Dab]T[Dab][Dab][Dab][dL]L[Dab][Dab]T; lactam 4-C) | 6.46% | 12.6% | -10.4% | – | –
8 | O=c1[nH]cnc2[nH]cc(CN3CCCCC3)c12 | -5.2% | -0.491% | -8.31% | – | 2.77
9 | Nc1ncnc(Nc2ccc(Cl)cc2)n1 | -4.5% | -28% | -9.25% | 35.5 µM (active) | –
10 | CC#CCC(C)[C@H](O)/C=C/[C@@H]1[C@H]2c3cccc(CCCC(=O)O)c3O[C@H]2C[C@H]1O (some centres not stated) | -5.83% | 2.53% | -26.2% | – | –
11 | CN1CC(O)c2cc(N=NC(N)=O)c(O)cc21 (configuration not stated) | -10.8% | – | 26.2% | – | -26.7
12 | CCCC1([C@H](O)C/C=C/[C@H]2[C@H](O)CC(=O)[C@@H]2CCCCCCC(=O)OC)CCC1 | 0.947% | -12.7% | -22% | 20 µM (active) | –
13 | NCCCC[C@H](NC(=O)[C@@H]1CCCN1C(=O)[C@@H]1CSSC[C@H](N)C(=O)N[C@@H](Cc2ccc(O)cc2)C(=O)N[C@@H](Cc2ccccc2)C(=O)N[C@@H](CCC(N)=O)C(=O)N[C@@H](CC(N)=O)C(=O)N1)C(=O)NCC(N)=O | -6.49% and -12.6% | -7.59% and -12.4% | 13.1% | – | -33.8
14 | CCC(=O)Oc1ccc2c(c1)CC[C@@H]1[C@@H]2CC[C@]2(C)[C@@H](OC(=O)CC)CC[C@@H]12 | -0.785% | -16.9% | -12.6% | 12.6 µM (active) | –
15 | CCOC(=O)COc1ccc2c(C)c(CCN(CC)CC)c(=O)oc2c1 | 4.06% | 5.03% | -14.9% | 12.6 µM (active) | –
16 | Cc1[nH]cnc1C[C@H]1CCc2c(C)c3ccccc3n2C1=O | 11.6% | -27.1% | 1.77% | – | -27.2
17 | c1cnc2cc3c(cc2n1)[C@@H]1CNC[C@H]3C1 | 5.48% | -17.8% | -0.703% | – | –
18 | C[C@H]1C[C@@H]2[C@H]([C@@H](O)C[C@@]3(C)[C@H]2CC[C@]3(O)C(=O)COC(=O)CCC(=O)O)[C@@]2(C)C=CC(=O)C=C12 | -16.2% | -23.4% | -3.84% | – | -16.8
